# In PubChem BioAssay (NCATS):
# Where “and” joins values, the source holds several entries; their conditions need not be identical. Equal entries are not always repeated. Records with an inconclusive call do not appear. A call without a number means that no potency is given here. Calls of active or inactive are those of the source. Unless noted, calls come from the whole dose curve.
# Experiments:
# [1] = qHTS assay for small molecule agonists of retinoid X receptor alpha signaling (AID 588544); conditions: HEK293T RXRa-UAS-bla, beta-lactamase reporter, 18 h; 530 nm emission
# [2] = target: Retinoic acid receptor RXR-alpha (Homo sapiens) (UniProt P19793); test: as above; conditions: HEK293T RXRa-UAS-bla, beta-lactamase reporter, 18 h; series mostly up to 76.7 µM
# [3] = target: Thyroid hormone receptor beta (Homo sapiens) (UniProt P10828); test: qHTS assay for small molecule agonists of thyroid hormone receptor beta signaling (AID 588545); conditions: TR-UAS-bla GripTite HEK 293, beta-lactamase ratio, agonist mode, 18 h, percent of T3 response, DMSO as zero; series mostly up to 76.7 µM
# Summary of the method: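 In this cell-based screen, titrated compounds act on HEK 293 cells held in medium with 2% charcoal/dextran FBS, NEAA and pyruvate for 18 hrs at 37 C. Responses are expressed relative to T3 (10 nM) as 100% and basal DMSO as 0%.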
# [4] = qHTS assay for small molecule antagonists of retinoid X receptor alpha signaling (AID 588546; active = well fitted inhibition curve with a large enough effect in the signal ratio, with a control signal flat, not every such curve was filed as active; the % refers to the signal ratio;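 note: cells stimulated with 9-cis-retinoic acid as agonist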); conditions: HEK293T RXRa-UAS-bla, beta-lactamase ratio, antagonist mode; measured here: W530 green channel, cytotoxicity proxy
# Summary of the method: (§1)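 Beta-lactamase reporter inhibition, read as CCF4 fluorescence ratio (ex 405, em 460/530 nm) after 2 h at RT. HEK293T UAS-bla cells, 2500/well, were stimulated with 9-cis-RA at 500 or 100 nM final alongside test compound for 18 h at 37 C.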
# [5] = target: Retinoic acid receptor RXR-alpha (Homo sapiens) (UniProt P19793); test: as above; conditions: HEK293T RXRa-UAS-bla, beta-lactamase ratio, antagonist mode
# Summary of the method: as §1
# [6] = target: Thyroid hormone receptor beta (Homo sapiens) (UniProt P10828); test: qHTS assay for small molecule antagonists of thyroid hormone receptor beta signaling (AID 588547; active = well fitted inhibition curve with a large enough effect in the signal ratio, with a control signal flat, not every such curve was filed as active; the % refers to the signal ratio;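 note: cells stimulated with 0.4 nM T3 agonist during compound exposure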); conditions: TR-UAS-bla HEK293, beta-lactamase ratio, antagonist mode, 18 h
# Summary of the method: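 TR-UAS-bla GripTite HEK293 cells in 2% charcoal/dextran FBS medium were preincubated 4 h at 37 C, given compound (0.59 nM to 92 uM) plus 0.4 nM T3 (final) for 18 h, then CCF4 for 2 h at RT; Hill fit gave IC50.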
# [7] = target: Voltage-gated inwardly rectifying potassium channel KCNH2 (Homo sapiens) (UniProt Q12809); test: qHTS Assay for Small Molecule Inhibitors of the Human hERG Channel Activity (AID 588834; active = well fitted curve in the direction sought with a large enough effect; an effect the other way counts as inactive or inconclusive;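 note: top concentration of the series differs between compounds; lower thallium flux fluorescence means stronger hERG block; nearly all actives have a fitted effect of over 50% in size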); conditions: U2OS BacMam hERG, FluxOR thallium flux fluorescence; series mostly up to 92.2 µM
# Summary of the method: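 Concentration-response qHTS measuring drop in thallium-sensitive dye signal. U2OS cells carrying BacMam hERG; compound exposure ~10 min, then stimulation buffer and 2 min read at 1 sec intervals.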
# [8] = qHTS assay for small molecule agonists of the antioxidant response element (ARE) signaling pathway (AID 651741; active = well fitted activation curve with a large enough effect in the signal ratio; the % refers to the signal ratio); conditions: HepG2 ARE-bla reporter, beta-lactamase FRET ratio, 16 h; series mostly up to 96 µM
# Summary of the method: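 ARE-bla HepG2 cells (beta-lactamase reporter under ARE control) were plated at 2,000 cells/well, preincubated 5 h at 37 C/5% CO2, then treated with DMSO-dissolved compounds for 16 h at 37 C; LiveBLAzer B/G FRET substrate added, fluorescence read after 2 h at room temperature.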
# [9] = qHTS assay for small molecule disruptors of the mitochondrial membrane potential - 1 hr assay (AID 651754); conditions: series mostly up to 92.2 µM; note: nearly all actives have a fitted effect of over 35% in size
# Summary of the method: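 HepG2 cells, attached overnight at 37C, were exposed to compound or DMSO vehicle for 1 hr at 37C, 5% CO2, then stained with Mito-MPS dye for 30 min. Red aggregate versus green monomer fluorescence reports membrane potential.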
# [10] = qHTS assay for small molecule disruptors of the mitochondrial membrane potential - 5 hr assay (AID 651755); conditions: JC-1-type ratio dye; series mostly up to 92.2 µM; note: nearly all actives have a fitted effect of over 40% in size
# Summary of the method: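 HepG2 cells, attached overnight at 37C, were exposed to compound or DMSO for 5 hr at 37C, 5% CO2. Mito-MPS dye was then added for 30 min, and fluorescence read at 490/535 nm (monomers) and 540/590 nm (aggregates).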
# [11] = target: Tumor necrosis factor (Homo sapiens) (UniProt P01375); test: qHTS assay to identify small molecules that stimulate Tumor Necrosis Factor-alpha (TNF-alpha) secretion (AID 651757; active = well fitted curve in the direction sought with a large enough effect in the signal ratio; the % refers to the signal ratio); conditions: Human cells, HTRF 665/615 ratio; series mostly up to 92.2 µM
# Summary of the method: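 THP-1 cells were exposed to compounds for 17 hrs at 37 C, after which secreted TNF-alpha was measured by homogeneous HTRF (TR-FRET) using cryptate- and XL665-labeled anti-TNF-alpha antibodies, read after 3 hr at room temperature.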
# [12] = target: Peroxisome proliferator-activated receptor alpha (Homo sapiens) (UniProt Q07869); test: qHTS assay for small molecule agonists of the peroxisome proliferator-activated receptor alpha (PPARalpha) signaling pathway (AID 651778; active = well fitted curve in the direction sought with a large enough effect; an effect the other way counts as inactive or inconclusive); conditions: PathHunter PPARalpha complementation, chemiluminescence, 6 h; stronger effect = higher value
# Summary of the method: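 Cells plated at 2,000/well and held overnight at 37 C, 5% CO2, then compound added by pin tool for 6 hr; after PathHunter detection reagent and 60 min at room temperature, chemiluminescence from enzyme complementation was read.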
# [13] = target: Nuclear receptor ROR-gamma (Homo sapiens) (UniProt P51449); test: qHTS assay for small molecule antagonists of the retinoid-related orphan receptor gamma (ROR-gamma) signaling pathway (AID 651802; active = well fitted curve in the direction sought with a large enough effect; an effect the other way counts as inactive or inconclusive; note: nearly all actives have a fitted effect of over 60% in size); conditions: ROR-gamma antagonist cell reporter assay; series mostly up to 92.2 µM
# Summary of the method: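 CHO cells carrying TET-inducible ROR-gamma and an ROR response element–luciferase reporter were exposed to compound, then induced with doxycycline. After 16hr at 37C, luminescence was read; lower signal indicates antagonism.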
# [14] = qHTS assay for small molecule agonists of the antioxidant response element (ARE) signaling pathway measured by Nrf2-dependant transcriptional activity (AID 720636; active = well fitted curve in the direction sought with a large enough effect in the repeat runs; an effect the other way counts as inactive or inconclusive); conditions: ARE-luc HepG2, Nrf2 luciferase reporter, 16 h; series mostly up to 92.4 µM
# Summary of the method: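 ARE-luc HepG2 cells carrying an Nrf2-responsive luciferase reporter were plated in medium with 1% dialyzed FBS, left 6 hr at 37 C to attach, then exposed to compound for 16 hr. Luciferase luminescence was read after ONE-Glo addition.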
# [15] = qHTS assay for small molecule antagonists of the retinoid-related orphan receptor gamma (ROR-gamma) signaling pathway - cell viability counter screen (AID 720652; active = well fitted curve in the direction sought with a large enough effect in the repeat runs; an effect the other way counts as inactive or inconclusive;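 note: compound exposure lasted 16 hr before ATP read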); conditions: RORgamma reporter cell line viability counter screen; series mostly up to 92.2 µM
# Summary of the method: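 Counter screen in CHO cells carrying TET-inducible ROR-gamma and an ROR response element-luciferase reporter; cells plated 5 hr, compound pinned, doxycycline added, then 16 hr at 37 C. Viability read as intracellular ATP by CellTiter-Glo luminescence.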
# [16] = qHTS assay for small molecule agonists of the antioxidant response element (ARE) signaling pathway measured by Nrf2-dependant transcriptional activity - cell viability counter screen (AID 720653; active = well fitted curve in the direction sought with a large enough effect in the repeat runs; an effect the other way counts as inactive or inconclusive); conditions: ARE-bla HepG2 viability, CellTiter-Glo ATP luminescence, 16 h; stronger effect = lower value
# Summary of the method: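 ARE-bla HepG2 cells (2,000/well) rested 5 hrs at 37C/5% CO2, then exposed to compounds in DMSO for 16 hrs. Viability was read in the same wells as intracellular ATP by luminescence, 30 min at room temperature after reagent addition.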
# [17] = qHTS assay for small molecule activators of the nuclear factor-kappa B (NF-kB) signaling pathway (AID 651749; active = well fitted activation curve with a large enough effect in the signal ratio; the % refers to the signal ratio); conditions: NF-kB-bla ME-180 cells, beta-lactamase FRET ratio, 16 h; stronger effect = higher value
# Summary of the method: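 ME-180 cells stably carrying a beta-lactamase reporter under an NF-kB response element were exposed to compound or DMSO vehicle for 16 hr at 37C, 5% CO2. Pathway activation was read by FRET, since reporter expression disrupts FRET.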
# [18] = qHTS assay for environmental chemicals that activate the Aryl hydrocarbon Receptor (AhR) signaling pathway (AID 651777; active = well fitted curve in the direction sought with a large enough effect; an effect the other way counts as inactive or inconclusive; note: nearly all actives have a fitted effect of over 15% in size); conditions: 1A2-DRE human hepatoma cells, luciferase, 24 h; activation: stronger effect = higher value
# Summary of the method: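 Human hepatoma 1A2-DRE cells, stably carrying a dioxin response element and CYP1A2 promoter driving luciferase, were exposed to compounds for 24 hr at 37 C and 5% CO2. Luciferase signal was then read after 30 min One-Glo at room temperature.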
# [19] = qHTS assay to identify small molecules that stimulate interleukin-8 (IL-8) secretion (AID 651758; active = well fitted activation curve with a large enough effect in the signal ratio; the % refers to the signal ratio); conditions: HTRF ratio (665/615); series mostly up to 92.2 µM
# Summary of the method: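 THP-1, 2000 cells/well; cpd 16 h, 37 C; add cryptate + XL665 anti-IL-8 Abs; RT 1-3 h; TR-FRET read.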
# [20] = qHTS assay for small molecule activators of the p53 signaling pathway (AID 651743; active = well fitted activation curve with a large enough effect in the signal ratio, not every such curve was filed as active; the % refers to the signal ratio); conditions: HCT-116 p53RE-bla, beta-lactamase FRET ratio, 16 h; stronger effect = higher value
# Summary of the method: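 p53RE-bla HCT-116 cells with a stably integrated beta-lactamase reporter under p53 response elements were plated, rested 5 hours at 37 C/5% CO2, then exposed to compounds in DMSO for 16 hours at 37 C. LiveBLAzer B/G FRET substrate was read after 2 hours at room temperature.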
# Sequence of Peroxisome proliferator-activated receptor alpha (Homo sapiens) (Q07869 whole entry, looked up): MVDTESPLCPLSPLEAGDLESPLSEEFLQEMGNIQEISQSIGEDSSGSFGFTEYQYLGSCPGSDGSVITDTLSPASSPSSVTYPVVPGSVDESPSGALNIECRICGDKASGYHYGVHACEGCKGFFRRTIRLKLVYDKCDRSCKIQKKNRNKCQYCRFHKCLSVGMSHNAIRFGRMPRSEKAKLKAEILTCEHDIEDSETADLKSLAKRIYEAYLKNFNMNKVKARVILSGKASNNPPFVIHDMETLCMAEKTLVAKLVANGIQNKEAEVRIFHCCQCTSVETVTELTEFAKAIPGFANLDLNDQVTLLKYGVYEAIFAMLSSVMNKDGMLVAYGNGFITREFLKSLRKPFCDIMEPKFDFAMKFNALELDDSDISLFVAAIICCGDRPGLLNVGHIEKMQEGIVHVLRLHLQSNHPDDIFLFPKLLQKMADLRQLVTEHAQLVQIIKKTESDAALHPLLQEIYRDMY
# Sequence of Voltage-gated inwardly rectifying potassium channel KCNH2 (Homo sapiens) (Q12809 whole entry, looked up): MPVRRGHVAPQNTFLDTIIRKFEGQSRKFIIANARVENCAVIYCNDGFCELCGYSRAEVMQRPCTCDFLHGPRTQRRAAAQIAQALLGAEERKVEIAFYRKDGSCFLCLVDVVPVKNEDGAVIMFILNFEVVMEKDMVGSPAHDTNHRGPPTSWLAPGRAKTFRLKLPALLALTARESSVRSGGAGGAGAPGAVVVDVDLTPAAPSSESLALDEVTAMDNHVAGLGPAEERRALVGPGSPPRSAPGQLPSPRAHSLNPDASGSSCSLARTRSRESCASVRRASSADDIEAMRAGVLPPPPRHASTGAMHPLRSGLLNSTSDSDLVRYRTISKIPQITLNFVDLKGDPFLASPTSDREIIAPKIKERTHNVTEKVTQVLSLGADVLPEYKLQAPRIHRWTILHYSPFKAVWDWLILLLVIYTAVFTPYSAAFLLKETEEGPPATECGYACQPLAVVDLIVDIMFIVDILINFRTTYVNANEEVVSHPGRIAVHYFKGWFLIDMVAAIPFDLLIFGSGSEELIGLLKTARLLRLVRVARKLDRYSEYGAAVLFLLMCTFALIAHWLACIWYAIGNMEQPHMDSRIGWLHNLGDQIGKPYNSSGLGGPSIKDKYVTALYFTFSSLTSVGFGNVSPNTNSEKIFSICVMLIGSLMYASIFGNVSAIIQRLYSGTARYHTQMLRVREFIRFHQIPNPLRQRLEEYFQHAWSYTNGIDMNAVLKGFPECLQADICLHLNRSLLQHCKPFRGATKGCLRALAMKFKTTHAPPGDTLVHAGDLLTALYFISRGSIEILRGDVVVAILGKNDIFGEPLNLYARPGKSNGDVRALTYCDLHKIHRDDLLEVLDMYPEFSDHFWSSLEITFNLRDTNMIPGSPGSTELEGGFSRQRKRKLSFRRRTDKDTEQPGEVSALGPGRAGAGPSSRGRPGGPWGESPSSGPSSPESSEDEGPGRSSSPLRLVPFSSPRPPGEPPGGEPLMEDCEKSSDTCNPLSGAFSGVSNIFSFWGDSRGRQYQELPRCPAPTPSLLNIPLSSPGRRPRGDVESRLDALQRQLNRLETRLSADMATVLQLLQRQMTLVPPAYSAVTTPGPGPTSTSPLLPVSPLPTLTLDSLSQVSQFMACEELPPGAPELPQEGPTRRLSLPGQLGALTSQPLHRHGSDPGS
# Sequence of Tumor necrosis factor (Homo sapiens) (P01375 whole entry, looked up): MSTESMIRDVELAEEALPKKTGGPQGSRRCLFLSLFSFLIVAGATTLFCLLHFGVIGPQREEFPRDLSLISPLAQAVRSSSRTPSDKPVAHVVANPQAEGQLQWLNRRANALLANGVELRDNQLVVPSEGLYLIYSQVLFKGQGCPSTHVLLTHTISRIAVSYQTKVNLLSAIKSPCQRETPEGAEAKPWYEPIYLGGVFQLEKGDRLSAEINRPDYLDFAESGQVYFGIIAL
# Sequence of Thyroid hormone receptor beta (Homo sapiens) (P10828 whole entry, looked up): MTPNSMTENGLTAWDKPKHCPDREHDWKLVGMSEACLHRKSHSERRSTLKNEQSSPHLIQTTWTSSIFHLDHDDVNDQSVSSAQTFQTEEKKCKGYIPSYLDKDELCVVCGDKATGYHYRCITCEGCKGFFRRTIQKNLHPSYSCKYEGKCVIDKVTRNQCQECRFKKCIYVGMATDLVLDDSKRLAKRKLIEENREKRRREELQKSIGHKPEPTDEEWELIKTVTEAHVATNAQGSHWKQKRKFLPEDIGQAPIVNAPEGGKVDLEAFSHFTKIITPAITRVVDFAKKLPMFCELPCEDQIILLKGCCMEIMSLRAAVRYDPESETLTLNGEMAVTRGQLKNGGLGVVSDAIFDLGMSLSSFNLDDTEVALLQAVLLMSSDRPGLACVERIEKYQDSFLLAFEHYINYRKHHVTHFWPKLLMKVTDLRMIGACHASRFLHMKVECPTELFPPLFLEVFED
# Sequence of Nuclear receptor ROR-gamma (Homo sapiens) (P51449 whole entry, looked up): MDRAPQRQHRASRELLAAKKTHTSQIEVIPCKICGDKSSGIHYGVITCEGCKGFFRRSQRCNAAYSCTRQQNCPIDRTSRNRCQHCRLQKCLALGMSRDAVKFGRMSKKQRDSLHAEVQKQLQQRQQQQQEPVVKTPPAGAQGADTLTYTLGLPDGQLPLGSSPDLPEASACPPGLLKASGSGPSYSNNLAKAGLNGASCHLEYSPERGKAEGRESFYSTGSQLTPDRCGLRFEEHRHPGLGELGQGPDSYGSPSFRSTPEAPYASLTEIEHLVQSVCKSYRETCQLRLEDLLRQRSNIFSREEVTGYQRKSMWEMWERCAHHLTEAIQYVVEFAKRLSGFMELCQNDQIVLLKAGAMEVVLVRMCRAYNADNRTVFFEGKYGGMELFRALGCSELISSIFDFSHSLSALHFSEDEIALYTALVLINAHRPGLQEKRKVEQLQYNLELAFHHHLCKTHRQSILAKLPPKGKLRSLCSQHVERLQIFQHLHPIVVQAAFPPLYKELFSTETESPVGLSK
# Sequence of Retinoic acid receptor RXR-alpha (Homo sapiens) (P19793 whole entry, looked up): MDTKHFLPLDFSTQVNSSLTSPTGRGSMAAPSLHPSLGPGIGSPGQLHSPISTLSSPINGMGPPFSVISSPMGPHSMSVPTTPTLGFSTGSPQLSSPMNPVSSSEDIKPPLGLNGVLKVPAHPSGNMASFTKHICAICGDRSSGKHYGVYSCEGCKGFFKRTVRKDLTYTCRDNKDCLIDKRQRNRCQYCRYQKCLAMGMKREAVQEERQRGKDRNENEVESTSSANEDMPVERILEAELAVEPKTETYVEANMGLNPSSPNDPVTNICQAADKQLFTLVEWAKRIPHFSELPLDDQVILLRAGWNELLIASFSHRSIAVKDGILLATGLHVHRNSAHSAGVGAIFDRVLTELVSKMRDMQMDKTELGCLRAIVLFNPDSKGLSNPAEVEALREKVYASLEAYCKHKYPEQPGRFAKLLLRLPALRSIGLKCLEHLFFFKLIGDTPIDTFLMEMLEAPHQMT
Structure (SMILES),max response [1],outcome [2],outcome [3],max response [4],max response [5],activity change % (negative = inhibition) [6],Potency [7],Potency [8],Potency [9],Potency [10],Potency [11],max response [12],Potency [13],outcome [14],Potency [15],max response [16],activation [17],activation [18],Potency [19],activation [20]
Cc1ccc(Br)cc1,5.91%,inactive,inactive,1.18%,-0.837% (inactive),-9.28% (inactive),inactive,inactive,inactive,inactive,inactive,-0.752% (inactive),inactive,inactive,inactive,-9.09% (inactive),–,–,–,–
C1CCC2OC2C1 (stereo not drawn),6.92%,inactive,inactive,-13.8%,6.91% (inactive),14.7% (inactive),inactive,inactive,inactive,–,inactive,-2.34% (inactive),inactive,inactive,inactive,-3.72% (inactive),–,–,–,–
NC=O,4.7%,inactive,inactive,-9.34%,-7.48% (inactive),21.1% (inactive),inactive,inactive,–,inactive,inactive,-1.01% (inactive),inactive,inactive,inactive,6.13% (inactive),-0.435% (inactive),–,–,–
CCN(C(=O)N(CC)c1ccccc1)c1ccccc1,6.15%,inactive,inactive,-7.14%,0.622% (inactive),1.82% (inactive),inactive,inactive,inactive,inactive,inactive,-4.39% (inactive),inactive,inactive,inactive,-10.4% (inactive),–,-1.64% (inactive),–,–
C=C(C)C(=O)OCC(C)O (stereo not drawn),-4.4%,inactive,inactive,-2%,5.46% (inactive),11.2% (inactive),inactive,inactive,inactive,inactive,inactive,–,inactive,inactive,inactive,7.34% (inactive),–,–,inactive,–
O=Cc1ccccc1Cl,-11.2%,inactive,inactive,3.56%,26.5% (inactive),5% (inactive),inactive,inactive,inactive,inactive,inactive,–,inactive,inactive,inactive,-4.5% (inactive),-1.13% (inactive),-0.0176% (inactive),–,–
Cc1cccc(C)c1O,-16.7%,inactive,inactive,3.79%,-1.13% (inactive),-9.8% (inactive),inactive,–,inactive,inactive,inactive,-7.29% (inactive),inactive,inactive,inactive,8.44% (inactive),-0.357% (inactive),0.0984% (inactive),inactive,-0.5% (inactive)
Cc1cccc(Br)c1,-0.411%,inactive,inactive,-8.74%,17.3% (inactive),0.545% (inactive),inactive,inactive,inactive,inactive,inactive,-5.52% (inactive),inactive,inactive,inactive,6.53% (inactive),–,0.194% (inactive),–,-1.99% (inactive)
Nc1c(Cl)cc(Cl)cc1Cl,-8.9%,inactive,inactive,1.94%,4.53% (inactive),14.8% (inactive),inactive,inactive,inactive,inactive,inactive,–,–,inactive,inactive,-2.36% (inactive),–,-0.694% (inactive),–,-0.29% (inactive)
CC#N,8.5%,inactive,inactive,-2.35%,10.2% (inactive),12.3% (inactive),inactive,–,inactive,inactive,inactive,-2.21% (inactive),–,inactive,inactive,-0.353% (inactive),-1.06% (inactive),–,inactive,-3.18% (inactive)
CCCCC(CC)COCC1CO1 (stereo not drawn),-2.88%,inactive,inactive,2.35%,9.33% (inactive),1.98% (inactive),inactive,inactive,inactive,–,inactive,-0.684% (inactive),–,inactive,inactive,-19% (inactive),0.588% (inactive),-1.2% (inactive),–,–
O=C(Cl)c1cccc([N+](=O)[O-])c1,14.1%,inactive,inactive,0.426%,24.8% (inactive),5.89% (inactive),inactive,inactive,inactive,inactive,inactive,-2.24% (inactive),inactive,inactive,inactive,-1.32% (inactive),-0.912% (inactive),–,inactive,–
Nc1cccc(C(F)(F)F)c1,3.76% and -4.65%,inactive,inactive,-1.51% and -8.69%,23% (inactive) and -15.4% (inactive),5.58% (inactive),inactive,inactive,–,inactive,inactive,-0.773% (inactive) and -2.14% (inactive),inactive,inactive,inactive,1.34% (inactive) and -3.53% (inactive),–,0.706% (inactive) and 0.403% (inactive),inactive,–
